# Screens as filed in PubChem.
# A selection: hits, their analogues and other compounds. The true share with any hit is near 3.2%.
# Rv3671c inh = Rv3671c (M. tuberculosis) protease inhibition | P9WHR9 | inhibition, % at 5.96 µM | hit rate 0.048% among 320,000 | AID 2606; in the data active means inhibition above about 38%;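 further: extracellular domain of Rv3671c used as enzyme; 0% = enzyme with DMSO and 100% = no enzyme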
# Target sequence (P9WHR9 whole entry, looked up, the tested form may be a part): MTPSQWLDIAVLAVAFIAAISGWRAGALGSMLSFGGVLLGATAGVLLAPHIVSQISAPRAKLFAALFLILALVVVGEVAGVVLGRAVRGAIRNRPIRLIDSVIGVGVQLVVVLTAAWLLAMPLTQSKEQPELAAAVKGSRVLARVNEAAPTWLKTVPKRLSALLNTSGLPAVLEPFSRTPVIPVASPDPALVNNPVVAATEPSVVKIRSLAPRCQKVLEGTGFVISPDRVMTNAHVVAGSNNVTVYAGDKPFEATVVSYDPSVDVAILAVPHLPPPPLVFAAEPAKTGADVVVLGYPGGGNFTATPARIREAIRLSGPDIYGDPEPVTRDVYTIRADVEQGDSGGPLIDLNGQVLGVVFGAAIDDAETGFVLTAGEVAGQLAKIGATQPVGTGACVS
# GDH-TPI counter-1 = counter-screen for M. tuberculosis FBA inhibitors: GDH-TPI coupled enzymes | GDH-TPI coupled enzyme counterscreen, NADH absorbance | inhibition, % at 4.8 µM | hit rate 1.2% among 360,000; in the data active means inhibition above about 30%;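 further: 0% = DMSO wells and 100% = wells lacking the enzyme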
# PriA SSB inh = inhibitors of Klebsiella pneumoniae PriA binding to SSB C-terminal tail. AlphaScreen SSBct-PriA binding, biotinylated peptide. inhibition, % at 33 µM. hit rate 0.6% among 430,000. AID 1272365; in the data active means inhibition mostly above about 37%, no sharp cut-off; inactive means mostly below about 20%;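 further: plate controls were negative control peptide for no effect and reference peptide for full effect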
# Mtb UGM inh = inhibitors of M. tuberculosis UDP-galactopyranose mutase | P9WIQ1 | purified UGM, fluorescence polarization probe displacement | inhibition, % at 10 µM | hit rate 0.06% among 320,000 | AID 504406; in the data active means inhibition above about 10%, passing the limit was not always enough
# FBA Mtb inh = inhibits M. tuberculosis FBA enzyme; P9WQA3; purified M. tuberculosis FBA, fluorescence read-out; inhibition, % at 1 µM; hit rate 2.3% among 360,000;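 further: 0% = vehicle and 100% = reference inhibitor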
# Mtb bLac sens = beta-lactam sensitization of Mtb H37Rv. M. tuberculosis H37Rv growth with meropenem, percent inhibition. inhibition, % at 25 µM. hit rate 0.27% among 330,000; call rule not given here;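 further: growth measured after seven days incubation then overnight dye step; 0% = bacteria only wells and 100% = bacteria with antibiotic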
# Mtb FBA confirm = Mtb FBA inhibition, confirmed; shares compounds with FBA Mtb inh; purified M. tuberculosis FBA, fluorescence read-out; inhibition, % at 1 µM; hit rate 78% among 5,600;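 further: 0% = vehicle wells and 100% = reference inhibitor wells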
# GDH-TPI counter-2 = inhibits GDH-TPI coupling enzymes, flagging Mtb FBA hits. GDH-TPI coupled enzyme counterscreen, fluorescence. shares compounds with FBA Mtb inh. inhibition, % at 1 µM. AID 652141. hit rate 81% among 5,600; in the data active means inhibition above about 10%
# * marks the source's active call; other numbers are inactive results; i = inactive; ? = inconclusive; nt = not tested or not shown; + = active, no number. Unless noted, no stated cut-off is given here; in the data, active means inhibition above about 27%; inactive means the rest.
SMILES,Rv3671c inh,GDH-TPI counter-1,PriA SSB inh,Mtb UGM inh,FBA Mtb inh,Mtb bLac sens,Mtb FBA confirm,GDH-TPI counter-2
Cc1sc(NC(=O)CS(=O)(=O)c2ccc(Cl)cc2)c(-c2nc3ccccc3s2)c1C,nt,nt,-6,nt,nt,nt,nt,nt
N#Cc1c(N(CCO)CCO)nc(N)c2c(N)nc3c(c12)CC(=O)N3CC1CCCO1 (stereo not drawn),-2,20,31,-2,37*,-9,171*,152*
CCCOc1ccc2oc(=O)c3c(c2c1)CCCN3C(=O)CN1CCN(C(=O)c2ccco2)CC1,0,nt,nt,0,nt,-5,nt,nt
Cc1cc(C(=O)NCC(O)c2cn(C)c3ccccc23)no1 (stereo not drawn),nt,nt,-15,nt,nt,nt,nt,nt
O=c1cc(-c2ccccc2)[nH]c2nc3ccccc3n12,-27,16,-19,0,51*,?,+,+
COc1cccc(-c2ccc(C#N)c(OC(=O)c3ccc(Cl)cc3)n2)c1,-2,21,-6,0,95*,3,135*,106*
Cc1ccc(-c2nnc(NCCN3CCOCC3)c3ccccc23)cc1C,nt,nt,-8,nt,nt,nt,nt,nt
COc1ccc(C(=O)N/C(=C\c2ccco2)C(=O)NCCN2CCOCC2)cc1,3,11,4,2,-3,2,nt,nt
COc1cccc(-c2cc(C(=O)N[C@H](c3cccnc3)C3CCOCC3)n(C)n2)c1,nt,nt,-15,nt,nt,nt,nt,nt
COc1cc(OC)cc(-c2c(-c3cccs3)c3cc(-c4ccc(OC)c(OC)c4)ccc3n2C)c1,3,19,38,2,32*,18,+,170*
CNC(=O)CS(=O)(=O)C1CCN(S(=O)(=O)c2c(C)nn(C)c2C)CC1,nt,nt,-5,nt,nt,nt,nt,nt
O=C(COc1ccc2c3c(c(=O)oc2c1)CCCC3)NCc1ccccn1,6,9,5,-2,86*,5,+,+
Cc1ccc(C(=O)N/N=C/c2ccccc2[N+](=O)[O-])cn1,nt,nt,i,nt,nt,nt,nt,nt
Cc1cccc2cc(C#N)c(NCCNC(=S)NCCCN3CCOCC3)nc12,-2,-6,-11,-2,31*,6,146*,108*
CN(C)/C=N/c1nc2nccc(-c3cccnc3)n2n1,1,1,nt,-1,27*,-1,152*,107*
O=C(NCc1ccc(Cl)cc1)c1cnn2ccccc12,16,6,-21,nt,38*,-3,2,-4
COCc1cc(C)nc(Nc2ccccc2OC)c1C#N,4,14,-24,-3,3,3,nt,nt
O=C(O)CCc1nnc(SCc2ccc([N+](=O)[O-])cc2)[nH]c1=O,nt,nt,-8,nt,nt,nt,nt,nt
CCn1c(=O)c2cc(C(=O)N(C)CC(OC)OC)sc2c2ccccc21,-10,21,-7,-2,35*,-11,+,+
NC(=O)Cn1c2ccc([N+](=O)[O-])cc2c2cc([N+](=O)[O-])ccc21,nt,nt,7,nt,nt,nt,nt,nt
NC(N)=NCCC[C@H](NC(=O)OCc1ccccc1)C(=O)O,-9,-8,9,6,-2,4,nt,nt
CCCc1cc(N2CCN(C(=O)c3ccco3)CC2)n2c(nc3ccccc32)c1C#N,-3,1,-13,-1,32*,0,100*,84*
CCCc1cc(=O)oc2c(CN3CCCC3)c(O)ccc12,0,20,-14,0,nt,-8,nt,nt
CCOc1ccc(CC(=O)Nc2c(C)nc3scc(C)n3c2=O)cc1,nt,nt,0,nt,nt,nt,nt,nt
COc1ccc(NC(=O)C2Cc3c(-c4ccc5c(c4)OCO5)ccnc3O2)cc1OC (stereo not drawn),nt,6,nt,nt,48*,nt,27*,19*
SMILES,Rv3671c inh,GDH-TPI counter-1,PriA SSB inh,Mtb UGM inh,FBA Mtb inh,Mtb bLac sens,Mtb FBA confirm,GDH-TPI counter-2
Cc1c(Cc2ccccc2)c(=O)oc2c(C)c(OC(C)C(=O)N[C@@H](Cc3ccccc3)C(=O)O)ccc12 (stereo partly drawn),-3,10,9,0,68*,-8,191*,160*
Cc1cc2nc(-c3ccc(SCC(=O)N4CCN(C(=O)c5ccco5)CC4)nc3)[nH]c2cc1C,-8,48*,-1,1,35*,68,44*,27*
CC(=O)Nc1ccc2c(c1)[nH]c(=O)c1ccccc12,nt,20,-7,nt,50*,nt,64*,45*
CCCCc1cc(=O)oc2cc(OCc3nn[nH]n3)ccc12,5,19,3,5,35*,-10,6,-1
COc1ccc(C=C(C#N)c2ccc(OC)cc2)cc1,nt,19,-1,nt,1,nt,nt,nt
CCCCCCCCCCCC(=O)c1c(O)cccc1O,-8,15,-7,2,4,-5,nt,nt
COc1cccc(C2C3=C(CC(C)(C)CC3=O)Nc3n[nH]c(C)c32)c1 (stereo not drawn),1,13,-11,2,43*,0,161*,131*
CC(=NNC(=O)CSCc1ccc(Cl)cc1)c1cccc(NC(=O)c2ccccc2)c1,nt,nt,-3,nt,nt,nt,nt,nt
COc1ccc2cc3cc(C(=O)N4CCN(Cc5ccc6c(c5)OCO6)CC4)oc3nc2c1,-3,46*,-14,0,59*,-9,+,+
CCOC(=O)N1CCN(C(=O)Nc2nc(CC(=O)N3CCN(c4ccccc4)CC3)cs2)CC1,nt,nt,-13,nt,nt,nt,nt,nt
CCN(CC)c1ccc2c(C)c(-c3ccc(N)cc3)c(=O)oc2c1,13,21,-14,0,23,59,nt,nt
COc1ccc(C(CNC(=O)c2ccc(-n3cnnn3)cc2)N2CCOCC2)cc1 (stereo not drawn),-12,5,-9,3,43*,-4,175*,153*
COC(=O)C1=CN(C)C=C(C(=O)OC)C1c1ccsc1,nt,3,-16,nt,70*,nt,116*,118*
Cn1cccc1-c1noc(CNC(=O)c2ccc3ncsc3c2)n1,nt,nt,-1,nt,nt,nt,nt,nt
O=C(CN1C(=O)c2cccc3cccc(c23)C1=O)NCCCO,3,17,-6,-4,52*,3,27,24*
CCOc1ccc(Oc2c(C)oc3cc(O)ccc3c2=O)cc1,-8,9,2,-2,44*,3,+,160*
CC(C)NC(=O)C1Cc2c(-c3ccc4c(c3)OCO4)ccnc2O1 (stereo not drawn),nt,4,nt,nt,52*,nt,111*,91*
COc1ccc2oc(C(=O)OC(C)C(=O)N3CCC(C)CC3)c(C)c2c1 (stereo not drawn),6,10,-3,-2,44*,-10,+,+
Cc1ccc(-c2nc3c(=O)n(C)c4ccccc4c3o2)cc1,4,8,-9,0,35*,2,2,-2
CCOc1ccc(-c2noc(-c3sccc3S(=O)(=O)N(C)c3cc(C)cc(C)c3)n2)cc1,nt,nt,-11,nt,nt,nt,nt,nt
O=C(NCc1nc2ccccc2[nH]1)c1cc(N2CCCCC2)ncn1,nt,nt,-7,nt,nt,nt,nt,nt
Cn1c2ccccc2c2c(C(=O)N3CCC4(CC3)OCCO4)cn(C3CCCC3)c(=O)c21,-5,8,-11,0,28*,-11,58*,47*
COc1ccc(OC)c(-c2nnc(NC(=O)COc3ccccc3OC)o2)c1,nt,nt,-5,nt,nt,nt,nt,nt
Cc1cc(=O)[nH]c(-n2nc(C(C)(C)C)cc2N)n1,nt,nt,-15,nt,nt,nt,nt,nt
